Screening data from PubChem.
Only a sample is shown.
aSyn 5UTR act: Activators via SNCA 5'UTR binding, MLPCN; alpha-synuclein 5'UTR reporter, activators screen; activity score, % (tested at 7.5 µM), hits read low; 300,000 tested, 7.1% active; AID 1814; in the data active = activity score below about -60%
Large screens that a line does not name were inactive.

Cc1ccc(C(=O)CC(=O)c2cc(Cl)ccc2O)cc1	aSyn 5UTR act -151
O=C(NC1CCCC1)c1cc(-c2cccc(Cl)c2)on1	aSyn 5UTR act -185.8
CC1C/C(=C/c2ccncc2)C(=O)/C(=C/c2ccncc2)C1 (configuration not stated)	aSyn 5UTR act -107
NC(N)=NC(=S)Nc1ccc(Cl)cc1	aSyn 5UTR act -106
COC(=O)c1sc(NC(=O)COc2ccccc2C)nc1C	aSyn 5UTR act -90.5
Cn1c(CSc2ccccc2)c(C#N)c2ccccc21	aSyn 5UTR act -131.1
Cc1ccc(NC(=O)c2cc(C)n(-c3ccccc3)c2C)cc1	none
O=c1nc2c(O)cccn2c2c1c(=O)[nH]c1ccccc12	aSyn 5UTR act -66.2
CN(C)c1ccc(C(CN)c2c[nH]c3ccccc23)cc1 (configuration not stated)	aSyn 5UTR act -97.3
Cc1ccc2nc(NNC(=O)c3ccc(S(=O)(=O)N4CCc5ccccc5C4)cc3)sc2c1	none
O=C(O)CN1C(=O)/C(=C\c2cccc(OCc3ccc(Cl)cc3Cl)c2)SC1=S	aSyn 5UTR act -106
Cc1scc(C(=O)N/N=C/c2ccc(Cl)s2)c1C	aSyn 5UTR act -93
COc1ccccc1Oc1ccc(NC(=O)c2ccccc2)cc1	aSyn 5UTR act -91
CSc1nnc(NC(=O)C23CC4CC(CC(C4)C2)C3)s1	aSyn 5UTR act -127.9
COc1ccccc1-c1noc(-c2ccco2)n1	aSyn 5UTR act -129.0
CCCCC1(C)Nc2ccccc2-c2nc3ccccc3n21 (configuration not stated)	aSyn 5UTR act -146
CCOc1ccc(C(=O)CSc2nnc(N)s2)cc1	aSyn 5UTR act -74.2
O=C(CSc1nc(-c2ccc(F)cc2)cs1)NCCN1C(=O)CSC1=O	aSyn 5UTR act -62.1
Cc1ccc(N2C(=O)c3ccc(N)cc3C2=O)cc1C	aSyn 5UTR act -131.3
CC(=O)c1cccc(NC(=O)N2CCCc3ccccc32)c1	aSyn 5UTR act -131
Cc1ccc2nc(-c3ccncc3)[nH]c2c1	aSyn 5UTR act -120.4
COC1=C(Nc2ccc(C)cc2)C(=O)c2ccccc2C1=O	aSyn 5UTR act -156.3
COc1cccc(/C=C/C(=O)OC(C)C(=O)Nc2c(C)n(C)n(-c3ccccc3)c2=O)c1 (configuration not stated)	aSyn 5UTR act -111.7
Cc1ccc(C(=O)NCCCc2ccccc2)c(C)c1	aSyn 5UTR act -129.3
O=C(c1cccc([N+](=O)[O-])c1)n1nc(-c2ccccc2)nc1NCc1ccccc1	aSyn 5UTR act -68
COC(=O)c1ccc(/C=C/C(=O)c2cccc(OC)c2)cc1	aSyn 5UTR act -70.7
Cc1cccc(C(=O)O/N=C(\N)c2cccc([N+](=O)[O-])c2)c1	aSyn 5UTR act -157
Cc1ccc(C(=O)Nc2nc3ccccc3[nH]2)cc1	none
Cc1noc(C(=O)Nc2ccc3c(c2)OCO3)c1Cl	aSyn 5UTR act -205
COc1ccc(O)c(/C=N/NC(=O)c2c(C)nnn2-c2nonc2N)c1	none
N#Cc1ccccc1OCc1nnc(-c2ccccc2Br)o1	aSyn 5UTR act -178.2
O=C(NC(=S)NC1CCCCCC1)c1cncc(Br)c1	aSyn 5UTR act -168.5
CCOc1ccccc1NC(=O)Nc1ccc(Cl)cc1	aSyn 5UTR act -78
C=CCOC(=O)c1sc(NC(=O)c2ccco2)nc1C	aSyn 5UTR act -167.4
COc1ccc(CC(=O)Nc2ccc(-c3cn4ccccc4n3)cc2)cc1OC	aSyn 5UTR act -85.9
O=C(Cn1cc(C(F)(F)F)cc(Cl)c1=O)NCc1ccccc1	aSyn 5UTR act -112.6
CC(=O)N(C(C)=O)n1c(C)nc2sc3c(c2c1=O)CCCC3	none
CCOc1ccc(-c2cc(CCCC(=O)NCc3ccc(C)cc3)no2)cc1	none
CCOc1ccc2nc(NC(=O)C3=NNC(=O)CC3)sc2c1	aSyn 5UTR act -73.5
CC(=O)c1sc(NC(=O)c2ccc(F)c(F)c2)nc1C	aSyn 5UTR act -159
CCOc1ccc2[nH]c3ncccc3c(=O)c2c1	aSyn 5UTR act -139
Cc1ccccc1Nc1nnc(SCC(=O)NC(=O)Nc2ccc3c(c2)OCCO3)s1	aSyn 5UTR act -86
CC(=O)c1ccc(NS(=O)(=O)c2cccc(C)c2)cc1	aSyn 5UTR act -127.4
CC1(C)COCN1S(=O)(=O)c1ccc(C(=O)Nc2nnc(-c3ccc(Cl)s3)o2)cc1	none
Cc1ccnc(NC(=O)CCCc2ccccc2)c1	aSyn 5UTR act -182
COc1cc(/C=N/OCC(=O)NC2CCCCC2C)ccc1OCc1ccc(Cl)cc1 (configuration not stated)	aSyn 5UTR act -98.3
O=C(O)CC(C(=O)O)n1nc(-c2ccccc2)cc1-c1ccccc1 (configuration not stated)	aSyn 5UTR act -77
O=C(Cc1cccs1)NCc1cccc(Cl)c1	aSyn 5UTR act -88.5
Cc1c(O)ccc(/C=N/Nc2nc(-c3cccnc3)nc3ccccc23)c1O	aSyn 5UTR act -77
Cc1ccsc1/C=N/Nc1nc2ccccc2s1	aSyn 5UTR act -148
Cc1ccc(Nc2cc(C)nc(-c3ccccc3O)n2)cc1	aSyn 5UTR act -116
CN(C)c1ccc(-c2nnc(-c3cccs3)o2)cc1	none
Cc1ccc(NC(=O)c2sc3nc(C)cc(C)c3c2N)cc1	aSyn 5UTR act -75.4
COc1cc(/C=C2/CC/C(=C/c3ccc(O)c(OC)c3)C2=O)ccc1O	aSyn 5UTR act -71
Cc1nnn(-c2nonc2N)c1C(=O)N/N=C/c1ccccc1O	none
Cc1cccc(OCC(=O)Nc2cccc3nsnc23)c1	aSyn 5UTR act -82
CCOC(=O)C/C(=N\Nc1ncnc2ccccc12)c1ccccc1	aSyn 5UTR act -139
Cc1ccccc1-c1cc2nc(C)c(C)c(=O)n2[nH]1	aSyn 5UTR act -101
Cc1cc(C(=O)CSc2ncccn2)c(C)n1-c1cccc(F)c1	aSyn 5UTR act -83.5
CSc1ccccc1C(=O)Nc1ncc(C)s1	aSyn 5UTR act -62.8
N/C(=N\OC(=O)CCC1CCCC1)c1ccccc1	aSyn 5UTR act -126
Cc1ccc2nc3sc(C(=O)N4CCCc5ccccc54)c(N)c3cc2c1	aSyn 5UTR act -157.7
Cc1ccc(/C=C/c2nnc(-c3ccc(C)cc3)o2)cc1	aSyn 5UTR act -69
Cc1ccc(NC(=O)c2ccc(C(=O)c3ccccc3)cc2)nc1	aSyn 5UTR act -109
COc1ccccc1C(=O)NC1CCCCCCC1	aSyn 5UTR act -71
CCS(=O)(=O)N1Cc2ccccc2CC1C(=O)Nc1ncc(C)s1 (configuration not stated)	aSyn 5UTR act -125.9
C=CCSc1nc2ccccc2n1C(=O)/C=C/c1cc(OC)c(OC)c(OC)c1	aSyn 5UTR act -172.3
CC(C)Cc1nnc(NC(=O)C23CC4CC(CC(C4)C2)C3)s1	aSyn 5UTR act -102.5
COc1ccccc1OC(=O)Nc1ccc(Cl)cc1	aSyn 5UTR act -83
Cc1ccc(-c2nc(N/N=C/c3ccncc3)c3ccccc3n2)cc1	aSyn 5UTR act -120
O=C(/C=C/c1ccco1)Nc1ccccc1N1CCCC1	aSyn 5UTR act -80
COc1cc(/C=N/NC(=O)CN2CCCCC2)ccc1OCc1ccccc1	aSyn 5UTR act -136.6
Cc1ccc(-c2nn(-c3ccccc3)cc2C=O)o1	aSyn 5UTR act -88
Cc1c2c(nc3ccccc13)CCC(C(C)(C)C)C2 (configuration not stated)	aSyn 5UTR act -116.3
CCN(CC(=O)Nc1ccc2c(c1)OCCO2)C(=O)/C=C/c1cccc(OC)c1OC	aSyn 5UTR act -93.2
N/C(=N\OC(=O)c1cccc([N+](=O)[O-])c1)c1cccnc1	aSyn 5UTR act -189
Nc1nc(CSc2ccccc2)nc(N2CCCCC2)n1	aSyn 5UTR act -129
O=C(Nc1ccc(NC(=O)c2cccs2)cc1Cl)c1ccco1	aSyn 5UTR act -154.0
